Consider 108 molecules from PubChem BioAssay AID588790 (National Center for Advancing Translational Sciences (NCATS), 2011).

The structures appear in SMILES notation. Hit rate of the full screen: of about 1,200 compounds, about 85 (7%) were called active. Shown is part of a subset that was picked to be rich in actives. A number with no mark means an inactive call. Calls follow the shape of the full dose curve.
Potency is read from the fitted curve at half-maximal effect.

Sequence of Beta-2 adrenergic receptor (Homo sapiens) (P07550 whole entry, looked up): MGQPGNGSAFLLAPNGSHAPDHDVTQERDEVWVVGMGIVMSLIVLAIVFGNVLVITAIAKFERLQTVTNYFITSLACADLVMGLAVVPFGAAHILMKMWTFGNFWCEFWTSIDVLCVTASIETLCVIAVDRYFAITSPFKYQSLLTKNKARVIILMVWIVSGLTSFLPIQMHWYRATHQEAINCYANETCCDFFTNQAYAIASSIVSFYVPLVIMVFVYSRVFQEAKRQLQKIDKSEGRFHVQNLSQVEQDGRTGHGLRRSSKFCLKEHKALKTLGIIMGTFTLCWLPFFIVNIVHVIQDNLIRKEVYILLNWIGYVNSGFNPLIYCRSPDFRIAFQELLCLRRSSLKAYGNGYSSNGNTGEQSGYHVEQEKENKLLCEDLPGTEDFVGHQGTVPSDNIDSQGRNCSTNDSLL

The target in the assay is Beta-2 adrenergic receptor (Homo sapiens) (UniProt P07550). Put plainly: qHTS assay of beta-arrestin-biased ligands of beta2-adrenergic receptor: Hit Validation with GloSensor. As to activation: 0% is about no effect. The note with it: W9-Glo22F cells, GloSensor cAMP luminescence, beta2AR agonism; activation: at 46.1 µM (top of the series). The essentials:
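W9-Glo22F cells plated and incubated overnight at 37 deg C, 5% CO2, then compounds pinned in. GloSensor reagent added, 10 min at room temperature, luminescence read.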
On the technique in general: Quantitative high-throughput screening tests each substance at several concentrations.
As to `COc1ccccc1NC(=S)N/N=C1\CC(C)(C)Oc2ccc(O)cc21`, the “activation” value is -2.33%.

With `COc1ccccc1NS(=O)(=O)c1cc(NC(=O)CNC(=O)c2ccc(C)s2)ccc1Cl`, the “activation” value was 0.306%.

Regarding `Cc1ccc(CONC(=O)c2ccccc2Cl)cc1`, the “activation” value is 0.306%.

Regarding `COc1cc2c(cc1OC)C(C)N(C(=O)Cn1ncc3c1-c1cc(C)ccc1OC3)CC2` (stereo not drawn), the “activation” value is 1.16%.

For `CCNC(=S)N/N=C(\C)c1cccc(OC)c1`, the “activation” value was -1.16%.

Turning to `Cn1c(CNC(=O)c2ccccc2F)nnc1SCC(=O)c1ccccc1`, the “activation” value was -1.16%.

`COc1cc(/C=C2\SC(=N)N(c3ccc4c(c3)OCO4)C2=O)cc(OC)c1O`: the Potency is 20.6 µM (active).

For `COc1ccc(Nc2cc(Nc3cccc(OC)c3)ncn2)cc1`, the “activation” value is 4.96%.

`CCCC(=O)N(c1ccc(F)cc1)C1C=CS(=O)(=O)C1` (stereo not drawn): the “activation” value is -2.48%.

Take `COc1ccc(-c2c(-c3ccccc3)c(C(=O)C(=O)NCCCN(C)C)n3ccc4cc(OC)c(OC)cc4c23)cc1OC`: the “activation” value was -1.16%.

On to `C[C@@H](NC(=O)c1coc(=O)c(Br)c1)c1ccccc1`, for which the “activation” value was 1.16%.

Take `CCc1n[nH]c(=S)n1/N=C/c1ccc(N(CC)CC)cc1`: the “activation” value is -2.48%.

On to `Oc1[nH]c2ccc(Br)cc2c1N=NC(=S)NCC1CCCO1` (stereo not drawn), for which the “activation” value is 1.16%.

For the molecule `O=C(NCCN1CCOCC1)c1cc(Br)ccc1Cl`, the “activation” value was -1.16%.

On to `COCC(=O)Nc1c(C(=O)Nc2ccc3c(c2)OCCO3)oc2ccccc12`, for which the “activation” value was -2.48%.

`S=c1nc2ccccc2c2nc(-c3ccccc3)[nH]n12`: the Potency was 18.4 µM (active).

On to `CN(C)C(=S)Nc1nc2ccccc2s1`, for which the “activation” value is 0.459%.

As for `O=c1[nH]c(CSc2ccccn2)nc2c1cnn2-c1ccccc1`, the Potency was 11.6 µM (active).

As for `Oc1ccc(NCc2ccc(OCc3ccccc3)cc2)cc1`, the “activation” value is -2.33%.

Turning to `O=[N+]([O-])c1cc(Cl)c(O)c2ncccc12`, the “activation” value is -1.16%.

Regarding `COc1ccc(NC(=O)C(=O)NCC(c2ccco2)N2CCc3ccccc32)cc1` (stereo not drawn), the “activation” value is -1.16%.

For the molecule `COc1cc(/C=C2\CC/C(=C\c3ccc(OCCO)c(OC)c3)C2=O)ccc1OCCO`, the Potency was 18.4 µM (active).

For the molecule `O=C(N/N=C/c1cn(-c2ccccc2)nc1-c1cc2ccccc2o1)c1cccnc1`, the “activation” value is -2.33%.

As to `COCCCN=C1NN=C(c2cc(C)n(-c3ccccc3)c2C)CS1`, the “activation” value was 5.81%.

On to `COc1cc2c(cc1OC)C(c1cc3ccccc3oc1=O)=NC(C)(C)C2`, for which the Potency was 23.1 µM (active).

For the molecule `CCOc1ccc(C(C)=O)cc1COC(=O)c1ccc2c(c1)NC(=O)CS2`, the Potency is 4.61 µM (active).

For the molecule `O=C(/C=C/c1ccc(N2CCCCC2)c([N+](=O)[O-])c1)c1ccc(S(=O)(=O)N2CCCC2)cc1`, the “activation” value is 0%.

As for `O=C(O)C12CC3CC(C1)CC(n1ncc(N4CCN(c5ccccc5)CC4)c(Cl)c1=O)(C3)C2`, the “activation” value is 0.306%.

In the case of `C=CC[n+]1c(-c2ccc(OC)c(OC)c2)csc1NNC(=O)Nc1ccccc1`, the Potency was 10.3 µM (active).

Consider `O=C1NC(=NCc2ccccc2)S/C1=C/c1ccc(O)cc1`, for which the Potency is 23.1 µM (active).

Turning to `O=C1c2ccccc2-c2onc3ccc(Oc4ccccc4)c1c23`, the Potency was 13 µM (active).

Regarding `O=C(Oc1ccc(Cl)c2cccnc12)c1ccco1`, the “activation” value was -1.16%.

For the molecule `N#C/C(=C\c1ccc(Cl)cc1)c1nc2ccccc2o1`, the “activation” value was 0%.

For `CCc1ccc(CNc2ccc(O)cc2)cc1`, the “activation” value was -1.16%.

As to `Cc1ccc(S(=O)(=O)N(Cc2ccc(Cl)cc2)c2ccccc2C(=O)NCc2ccco2)cc1`, the “activation” value was -1.01%.

With `CCNc1nc(NC(C)CC)nc(ON=C(C)C)n1` (stereo not drawn), the Potency was 32.6 µM (active).

For `CC(=O)c1cccc(CN2CCN(CCC(C)C)C(CCO)C2)c1` (stereo not drawn), the “activation” value was 0.153%.

As for `C=CCn1nc([N+](=O)[O-])nc1Sc1cccc2cccnc12`, the “activation” value is 1.16%.

Take `CCOC(=O)c1ccccc1NC1c2ccccc2C(=O)N1C1CCN(C(=O)OCC)CC1` (stereo not drawn): the “activation” value was -1.16%.

`COC(=O)COc1cccc2c(=O)n(CC(=O)Nc3ccc4c(c3)OCCO4)ccc12`: the “activation” value is 0%.

Turning to `O=C(COC(=O)c1ccccn1)c1ccc([N+](=O)[O-])cc1`, the “activation” value was 4.96%.

As for `COc1ccc(N2C(=O)C(CC(=O)Nc3ccc(Cl)cc3)N(NC(=O)c3cccc(F)c3)C2=S)cc1` (stereo not drawn), the “activation” value is 0.306%.

Take `COc1ccc2c(C)nc(Nc3nc(C)cc(C)n3)nc2c1`: the “activation” value is -2.33%.

As for `Cc1cc(-c2n[nH]c(=S)n2/N=C/C(Cl)=C/c2ccccc2)n[nH]1`, the Potency is 36.6 µM (active).

In the case of `CCc1cc2c(SCC(=O)Nc3ccc(Cl)cn3)ncnc2s1`, the “activation” value is 0%.

As to `COc1ccc(CN=C2NN=C(c3ccccc3)CS2)cc1`, the “activation” value was -1.16%.

For the molecule `Cc1ccc(S(=O)(=O)N2CCN(C(C)C(=O)NCC(C)c3ccccc3)CC2)cc1` (stereo not drawn), the “activation” value was -1.16%.

`CCOc1ccc(CC(=O)Nc2ccc(S(=O)(=O)Nc3cc(C)on3)cc2)cc1OCC`: the “activation” value is -1.16%.

In the case of `CC(C)c1ccc(NC(=S)Nc2ccc3cn[nH]c3c2)cc1`, the “activation” value is 0.306%.

Consider `C=CCn1c(CSc2nc3ccccc3s2)n[nH]c1=S`, for which the Potency was 25.9 µM (active).

Take `COc1cc(/C=N/NC(=O)c2cncc(Br)c2)cc([N+](=O)[O-])c1O`: the “activation” value is 0%.

Consider `C=CCNC(=S)Nc1cc(C)ccn1`, for which the “activation” value is 0.306%.

As for `COc1ccc(NC(=S)Nc2cccc(C)n2)cc1`, the “activation” value was 2.33%.

Turning to `C/C(=N\NC(=S)NC1CCCCC1)c1ccc(O)cc1`, the Potency was 6.51 µM (active).

On to `CNc1sc(C(=O)c2cccs2)c(N)c1-c1nc2ccccc2s1`, for which the “activation” value was -1.16%.

As for `O=C1NC2(C=Cc3c(ccc4ccccc34)O2)Oc2ccccc21` (stereo not drawn), the “activation” value is -2.33%.

With `COc1cccc(NC(=S)NN=C2CCCCCC2)c1`, the “activation” value was -1.01%.

Consider `CCOC(=O)C1=CN(Cc2cccc(-c3cccnc3)c2)S(=O)(=O)N(CC)C1C` (stereo not drawn), for which the “activation” value is 0%.

With `CC1CC(C)(C)n2c(O)c(N=NC(N)=S)c3cccc1c32` (stereo not drawn), the “activation” value was 4.96%.

For the molecule `CCCN=C1N(CC)C[C@@H]2[C@@H]3C(=O)N(C)C(=O)[C@@H]3[C@](CC)(C(=O)OC)N12`, the “activation” value is 0%.

Regarding `COC(=O)c1c(NC(=O)CS(=O)(=O)c2ccccc2)sc(C)c1C`, the “activation” value was 0%.

Take `Cc1cc(C)nc(-n2nc(C)cc2NC(=O)CN2CCC(C)CC2)n1`: the Potency was 29.1 µM (active).

Turning to `Cc1ccc(N=C2NC(=O)/C(=C/C=C/c3ccco3)S2)cc1`, the “activation” value is 11.8%.

As for `N#C/C(=C\c1ccncc1)c1nc2ccccc2o1`, the “activation” value was 0.153%.

Regarding `Cc1ccc(CNc2ccc(O)cc2)cc1`, the “activation” value is 0.153%.

As to `NC(=S)N/N=C/c1ccccc1OC(=O)c1cc2ccccc2oc1=O`, the “activation” value was 1.16%.

For `O=C(Oc1c(Cl)cc(Cl)c2cccnc12)c1ccco1`, the “activation” value was -2.33%.

On to `COc1cc(/C(C)=N/NC(=S)NC(C)C)cc(OC)c1OC`, for which the Potency is 18.4 µM (active).

With `Cc1cc(C)n(-c2nc(NC(C)C)nc(NC(C)C)n2)n1`, the “activation” value is 1.16%.

For the molecule `CCOC(=O)C1=C(C)N(c2ccc(C)cc2)C(=O)/C1=C\c1ccc(O)c(OC)c1`, the Potency was 18.4 µM (active).

Turning to `S=c1[nH]nc(-c2ccco2)n1/N=C/C(Cl)=C/c1ccccc1`, the “activation” value is 2.48%.

In the case of `Cc1cc(C)nc(-n2nc(C)cc2NC(=O)CNC2CCCCC2)n1`, the “activation” value is 1.16%.

Take `CCOc1ccc(/C(CCC(=O)O)=N/NC(=S)NCCc2ccccc2)cc1`: the “activation” value was 4.8%.

With `C/C(=N\NC(=O)c1c[nH]c2ccccc12)c1ccc(C)s1`, the “activation” value was 0.306%.

For `Cn1c(O)c(/C=N/NC(=O)c2cc3ccccc3cc2O)c2ccccc21`, the “activation” value is -4.96%.

For `Oc1ccc(NCc2cccc(OCc3ccccc3)c2)cc1`, the “activation” value was 0.153%.

Regarding `Cc1ccc2cccc(SCC(=O)NCC#N)c2n1`, the “activation” value was -1.16%.

As for `CC1(C)C/C(=N\NC(=S)Nc2ccccc2F)c2cc(O)ccc2O1`, the “activation” value is 1.16%.

Regarding `O=[N+]([O-])c1cc([N+](=O)[O-])c2cc3ccccc3nc2c1`, the “activation” value is -4.96%.

Regarding `NC(=S)N=Nc1c(O)n(Cc2ccc(F)cc2)c2ccccc12`, the “activation” value was 2.33%.

Consider `O=C(NC(=S)N1CCCCCC1)c1ccccc1Cl`, for which the “activation” value is 0.306%.

`CCCC1(C(=O)OCC)NC(c2ccc(OC)cc2OC)C2C(=O)N(c3ccc4c(c3)OCCO4)C(=O)C21` (stereo not drawn): the “activation” value was 0.306%.

As for `Cc1ccc(NC(=S)NC(NC(=O)c2ccco2)C(Cl)(Cl)Cl)cc1` (stereo not drawn), the “activation” value was -1.16%.

`C/C(CC(C)(C)C1CCCCC1)=N\NC(N)=S`: the “activation” value was -1.16%.

Regarding `O=C(CSc1cccc2cccnc12)N1CCCC1`, the “activation” value is 1.16%.

For the molecule `CO/C=C\C=C/c1nnn(-c2ccc(Cl)cc2)n1`, the “activation” value is -1.16%.

Regarding `COc1cc(OC)c(NS(=O)(=O)c2cc(C(=O)OC(C)C(=O)NC3CC3)c(Cl)cc2Cl)cc1Cl` (stereo not drawn), the “activation” value was 0%.

As for `O=[N+]([O-])c1cc(Br)cc(C=Nc2ccc3c(c2)OCO3)c1O`, the “activation” value is 0%.

For `OCc1ccnc2c(O)cccc12`, the Potency was 25.9 µM (active).

For `COc1ccc(CCNc2nc(-c3ccccn3)cs2)cc1OC`, the Potency was 20.6 µM (active).

Regarding `CCCN(CC(=O)Nc1ccc(Cl)cc1Cl)C(=O)/C=C/c1ccco1`, the “activation” value was -2.33%.

As for `COc1ccc(OCCCC(=O)Nc2nc(-c3ccccn3)cs2)cc1`, the “activation” value is 0.306%.

Regarding `C#CCn1c(=NC(=O)CSC(C)=O)sc2cc(F)ccc21`, the “activation” value is 8.6%.

On to `Cn1c(-c2csc(-c3ccccc3)n2)n[nH]c1=S`, for which the Potency was 20.6 µM (active).

Regarding `O=C(Oc1c(-c2ccco2)oc2ccccc2c1=O)c1cccnc1`, the Potency was 32.6 µM (active).

`COc1ccc(NC(=S)NC(=O)c2ccc3c(c2)OCCO3)cc1`: the “activation” value is -0.857%.

On to `NC(=S)Nc1nc2ccccc2s1`, for which the “activation” value is 2.48%.

As for `CC(=C/c1ccccc1)/C=N/n1c(C)n[nH]c1=S`, the Potency was 25.9 µM (active).

With `COc1cccc(C2CC3(CC(C)(C)NC(=S)N3)Oc3cc(O)ccc32)c1` (stereo not drawn), the “activation” value was -2.33%.

For `O=C(c1ccccc1)c1ccc2nc(-c3ccco3)c(-c3ccco3)nc2c1`, the Potency is 32.6 µM (active).

Consider `COc1ccc(NC(=O)c2cc3c(-c4ccc(OC)c(OC)c4)nn(C)c3s2)cc1OC`, for which the “activation” value was 0%.

`COc1ccc(Oc2nc(-c3ccncc3)nc3ccccc23)cc1`: the Potency was 29.1 µM (active).

On to `CCNc1nc(NCC)nc(-n2nc(C)cc2C)n1`, for which the “activation” value was 9.76%.

Turning to `COc1ccc(C2CC(O)(c3ccccc3)Oc3cc(OC)c(OC)c(OC)c32)cc1` (stereo not drawn), the “activation” value was 0.306%.

Consider `C=CCn1c(O)c(N=NC(=S)Nc2ccccc2F)c2cc(S(=O)(=O)N3CCOCC3)ccc21`, for which the “activation” value is 0%.

On to `C/C(Cl)=C\Cn1c(O)c(N=NC(N)=S)c2ccccc21`, for which the “activation” value is 6.12%.

As for `CC(=O)Nc1ccc(Nc2cc(C)nc3c(-c4ccccc4)c(C)nn23)cc1`, the “activation” value was 2.33%.

For `O=C(Oc1cccc2cccnc12)c1ccc2c(c1)OCCO2`, the “activation” value was -1.16%.
